# Assay results taken from PubChem BioAssay (NCI).
# The panel holds about 83,000 compounds, 20% with a hit somewhere; the sample as a whole holds those more often.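 Results are percent growth after 48 hours of single-concentration exposure. 100 means growth as in untreated cells, lower positive values show inhibition; negative values down to -100 show cell death.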 Unmarked numbers belong to inactive results. Active and inactive are the calls of the source. Rule for the calls: active = growth percent below 10; inactive = the rest.
# Legend:
# Assay in all cases: NCI-60 one-dose screen, 48 h (100 = growth as untreated, 0 = no growth, -100 = all killed)
# Details in all cases: 10 µM
# [1] = tested on: T-47D breast
# [2] = tested on: BT-549 breast
# [3] = tested on: MDA-MB-435 melanoma
# [4] = tested on: SW-620 colon
# [5] = tested on: MCF7 breast
# [6] = tested on: HCT-116 colon
# [7] = tested on: HCC-2998 colon
# [8] = tested on: KM12 colon
Compound,growth [1],growth [2],growth [3],growth [4],growth [5],growth [6],growth [7],growth [8]
CCCCC(CC#N)(CCC)CCC,100%,98.5%,99.4%,108%,98.4%,106%,96.3%,107%
c1ccc(OCCC[P+](c2ccccc2)(c2ccccc2)c2ccccc2)cc1,13.3%,11%,0.653% (active),18.9%,4.3% (active),6.18% (active),14.3%,6.18% (active)
N#CCC1CCCC1,101%,112%,91.2%,104%,92.8%,99.8%,104%,110%
CCOC(=O)c1cc2c(n1Cc1cccc(OC)c1)-c1oncc1CC2,38.9%,28.3%,-23.5% (active),23%,14.1%,14.9%,58.6%,32.5%
COc1cccc(C(=O)N(c2ccc(F)c(F)c2)C(C(=O)NC(C)(C)C)c2cc3c(C)cc(C)cc3nc2Cl)c1 (stereo unspecified),46.6%,90.7%,63.2%,78.6%,45.6%,34.8%,88.3%,60.2%
Cc1ccc(C(=O)O)c(N)c1C,94.5%,94.3%,105%,104%,92.6%,92%,106%,95%
O=C(O)c1ccc(CNc2ccc(C(=O)CCl)cc2)cc1,58.1%,96.4%,87.7%,93.4%,32.4%,80.8%,127%,101%
CCN(CC)CC(O)Cc1ccc(OC)cc1 (stereo unspecified),104%,121%,102%,114%,111%,111%,111%,116%
CC(=O)N(O)c1ccc(/C=C/c2ccccc2)cc1,20.5%,43.5%,55.1%,23.3%,16.7%,19.7%,14.3%,47.9%
CNC(=S)Sc1ccc([N+](=O)[O-])cc1[N+](=O)[O-],32.2%,20.5%,29.5%,36.8%,31.5%,27.7%,75.1%,13.4%
C=CCc1cc(Nc2c3ccc(Cl)cc3nc3ccc(OC)cc23)cc(CN(CC)CC)c1O,0.233% (active),10.9%,15.5%,15.9%,3.42% (active),5.97% (active),24.2%,11.7%
COC(=O)CCCCCCCCC(C)c1ccc(C(C)=O)cc1 (stereo unspecified),94.4%,130%,97.1%,103%,118%,110%,99.6%,103%
COc1ccc(-c2nsc3c2NC(=O)CC3c2cccc(Cl)c2)cc1 (stereo unspecified),35.3%,36.5%,-12.2% (active),25.7%,17%,23.8%,43.5%,34.6%
Cc1nc(N)sc1Sc1nc2ccc(Cl)cc2c(=O)n1-c1ccc(Oc2ccccc2)cc1,75.5%,63.2%,88.1%,66.1%,87.4%,33.3%,74.1%,79.8%
Cc1cc(C)c(/C=C2\C(=O)Nc3ccc(NC(=O)CCCCCCC(=O)NO)cc32)[nH]1,15.3%,47.5%,2.24% (active),5.42% (active),12.2%,-77.2% (active),40.2%,60.2%
COc1cc(C2CC(=O)Nc3c2c(C)nn3-c2nc3ccccc3[nH]2)cc(OC)c1O (stereo unspecified),83.5%,46.2%,23%,45.7%,56.9%,68.4%,88.9%,45.7%

Compound,growth [1],growth [2],growth [3],growth [4],growth [5],growth [6],growth [7],growth [8]
COc1cc(-c2nc3ccc(C)cc3[nH]2)ccc1OCC(=O)N=Nc1c(O)[nH]c2ccccc12,-61.2% (active),18.9%,-52.6% (active),-62.9% (active),-73.4% (active),-82.7% (active),-91.2% (active),-79.4% (active)
COc1ccc(C2C=C(c3ccc(OC)c(OC)c3)N=C3SC=CN32)c(Br)c1 (stereo unspecified),54.7%,62.5%,5.29% (active),13.4%,12.7%,-78.2% (active),95%,31.5%
COc1cc(-c2nc3ccccc3[nH]2)ccc1OCC(=O)N=Nc1c(O)[nH]c2ccccc12,32.6%,104%,79.1%,64.8%,28%,31.6%,96.1%,27%
O=C1CC[C@@H](C(=O)N[C@H]2CSSC[C@@H](C(=O)NCCc3ccccc3)NC(=O)[C@H](Cc3ccccc3)NC(=O)[C@@H]3CCCN3C(=O)[C@@H]3CCCN3C2=O)N1,25.3%,106%,109%,102%,95.8%,95.8%,94.3%,105%
C#CCNCCCN1C(=O)c2ccc3c4c(ccc(c24)C1=O)C(=O)N(CCCNCC#C)C3=O,-52.1% (active),-93.8% (active),-66.9% (active),-59.8% (active),-72.7% (active),-25% (active),-90% (active),-80.4% (active)
CCCCCCCCCCCCCCCCCBr,95.6%,112%,99.6%,107%,101%,105%,96.2%,113%
CCOC(=O)Nc1ccc2c(c1)C(=O)N(CCOC)c1ccccc1O2,30.5%,52.8%,-14.2% (active),32%,14.4%,24.4%,55.3%,23%
S=c1c2ncccc2c(-c2ccccn2)nn1Cc1ccccn1,75.5%,79.7%,100%,109%,90.7%,62%,91.9%,103%
CC1=CC2OC34COC3CC(OC(=O)C(F)(F)F)C4(C)C2(C)CC1 (stereo unspecified),94.2%,95.9%,101%,103%,93.7%,96.6%,98.3%,105%
CCN(CC)CCCOC(=O)Nc1ccccc1Cl,106%,111%,105%,102%,112%,113%,110%,111%
Cc1ccc(S(=O)(=O)Nc2cccc3[nH]c(C(F)(F)F)nc23)cc1,47.2%,52%,-31.5% (active),18.6%,13.2%,23.8%,28.1%,21%
Nc1ncncc1-c1ccc(F)cc1,96.7%,111%,102%,114%,110%,108%,109%,110%
O=C(CSc1nnc(-c2ccc(Cl)cc2)o1)c1ccccc1,93%,98.3%,109%,107%,102%,92.2%,87.5%,96.3%
CCOC(=O)c1cc2c(n1Cc1ccccc1)-c1oncc1CC2,93.8%,92.7%,-27.4% (active),32.9%,80.3%,89%,83.6%,31.4%
Cc1cc(Cl)ccc1Nc1nc(C(F)(F)F)ccc1C(=O)N/N=C/c1ccccc1Cl,22%,-12.1% (active),16.4%,19.9%,16.2%,7.23% (active),16.7%,14.8%
COc1cc(CSc2nc3ccc(C)cc3c(=O)n2-c2ccccc2)cc(OC)c1OC,28.2%,19.6%,-20% (active),29.7%,19.9%,26.6%,49.7%,25.3%
